Screens (PubChem)
Pf growth 48h: P. falciparum growth inhibition at 48 hours (one generation). P. falciparum luciferase growth in erythrocytes, 48 h. Potency, µM (doses to about 28.7 µM), most hits filed as inhibitors. 310,000 compounds, 5.9% hits. AID 504832
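Here the parasites carry a stable luciferase gene and grow inside erythrocytes in Albumax-based RPMI medium with compound for one erythrocytic cycle. Activity is scored as loss of luminescent signal.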
SARS PLpro yeast: SARS-CoV PLP inhibition in yeast; S. cerevisiae expressing SARS-CoV PLpro, growth rescue; Potency, µM (highest dose often 32.9 µM), most hits filed as activators; 330,000 compounds, 0.19% hits; calls by dose curve; also: nearly all actives have a fitted effect of over 55% in size
Pf growth 96h: P. falciparum growth inhibition at 96 hours | 320,000 compounds, 6.9% hits | Potency, µM (series often up to 28.7 µM), most hits filed as inhibitors | P. falciparum luciferase reporter growth, 96 h | AID 504834
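Two parasite generations (96 h, 37 C, 5% CO2) of compound exposure in infected erythrocytes (0.05% parasitemia, 2% hematocrit). Luciferase-reporter P. falciparum; decreased luminescence indicates inhibited growth, aimed at apicoplast-acting delayed death.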
Sm TGR inh: blocks Schistosoma mansoni thioredoxin glutathione reductase; Q962Y6; purified TGR, DTNB reduction, TNB absorbance 405 nm; Potency, µM (titrated, usually from 114 µM), most hits filed as inhibitors; 360,000 compounds, 3% hits; AID 485364; also: nearly all actives have a fitted effect of over 60% in size
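Kinetic colorimetric format: TGR-catalysed, NADPH-driven DTNB reduction monitored via TNB absorbance. Enzyme dispensed at 20 nM; compound exposure 15 min at room temperature before reaction start.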
Of the large screens only hits and unclear results are named; the others gave an inactive call. Only some compounds are listed: those with a hit (about 12% of all), similar ones and a draw of the others. Unless noted, calls follow the shape of the dose curve; as a rule, active = well fitted curve in the direction sought with a large enough effect; inconclusive = small, poorly fitted or top-dose-only effect, or another doubt; inactive = no such curve, though single readings can be large; an effect the other way counts as inactive or inconclusive.

CCOC(=O)C1=CN(Cc2cccc(F)c2)S(=O)(=O)NC1c1cccc(OC)c1 (stereo unspecified)	none (no result: Pf growth 48h, Pf growth 96h, Sm TGR inh)
CCOC(=O)N1CCN(C(=O)c2cccc(S(=O)(=O)Nc3ccccc3Cl)c2)CC1	Pf growth 48h inconclusive, Pf growth 96h inconclusive
CC(C)CC(C(=O)OCC(=O)c1c(N)n(C)c(=O)n(C)c1=O)N1C(=O)c2ccccc2C1=O (stereo unspecified)	none
CCCCOc1ccc(C(=O)C(CN2CCOCC2)c2ccccc2)cc1 (stereo unspecified)	Pf growth 48h inconclusive, Pf growth 96h inconclusive
Clc1cccc(Nc2ncnc3ccc(Br)cc23)c1	Pf growth 48h 3.7µM, Pf growth 96h 4.15µM
Cc1ccc2nsnc2c1S(=O)(=O)Nc1cccc2nsnc12	Pf growth 48h inconclusive, Sm TGR inh 44.7µM
Cc1nnc(NC(=O)CSc2ccc(-c3ccco3)nn2)s1	Pf growth 96h inconclusive, Sm TGR inh 14µM
Cc1ccc(-c2cc(C(F)F)n3ncc(C(=O)NN4CCCCC4)c3n2)cc1	Pf growth 48h inconclusive (no result: Sm TGR inh)
CCCCN1C(=O)c2[nH]nc(-c3ccccc3O)c2C1c1ccc(C(C)(C)C)cc1 (stereo unspecified)	none (no result: Pf growth 48h, SARS PLpro yeast, Pf growth 96h)
COc1ccccc1C(=O)Nc1c(C(=O)Nc2ccccc2F)oc2ccccc12	none (no result: Pf growth 48h, SARS PLpro yeast, Pf growth 96h)
O=C1C2C3C=CC(C4CC34)C2C(=O)N1/N=C/c1ccc(-c2ccc(F)cc2[N+](=O)[O-])o1 (stereo unspecified)	Pf growth 96h 4.7µM (no result: Pf growth 48h)
O=C(CN1CCCN(S(=O)(=O)c2ccc(Br)cc2)CC1)Nc1cccc(C(F)(F)F)c1	Sm TGR inh 35.5µM (no result: Pf growth 48h, SARS PLpro yeast, Pf growth 96h)
O=C(CSc1nccn1-c1cccc(Cl)c1)NO	Pf growth 48h 0.738µM, Pf growth 96h inconclusive
Cc1cccc(C(=O)Nc2ccc(Cl)cc2C(=O)c2ccccc2)c1	Pf growth 48h inconclusive, Pf growth 96h inconclusive
Cc1ccc(S(=O)(=O)N2CCN(c3ccc(C(=O)N4CCOCC4)cc3[N+](=O)[O-])CC2)cc1	Pf growth 96h 10.4µM
O=C(CSc1nc(Nc2ccccc2)nc(N2CCOCC2)n1)Nc1cccc([N+](=O)[O-])c1	Pf growth 48h inconclusive, Pf growth 96h inconclusive
CSc1cccc(NC(=S)N2CCC(N(C)C(C)C)CC2)c1	Pf growth 96h inconclusive
Cc1ccc(N=C(N)N=C(N)N)cc1	Pf growth 48h 9.28µM, Pf growth 96h inconclusive
Nc1c(NC(=O)CC[n+]2ccccc2)cccc1[N+](=O)[O-]	none
COCCNC(=O)c1c(N)n(/N=C/c2ccc(F)cc2)c2nc3ccccc3nc12	Pf growth 96h inconclusive
c1ccc2sc(NCC3CCCO3)nc2c1 (stereo unspecified)	none
Cc1ccc(C(=O)Nc2ccccc2C(=O)O)cc1S(=O)(=O)N1CCCCCC1	none (no result: Pf growth 48h, SARS PLpro yeast, Pf growth 96h)
COc1ccc(NC2=C(Cl)C(=O)N(c3ccccc3)C2=O)c(OC)c1	Pf growth 96h inconclusive, Sm TGR inh 5.6µM
O=C(Nc1ccc(N2CCOCC2)cc1)C1CC(=O)N(c2ccc(F)cc2)C1 (stereo unspecified)	Pf growth 96h 10µM
O=C(O)C1CCCCN1S(=O)(=O)c1ccc(Cl)s1 (stereo unspecified)	Pf growth 96h 9.28µM (no result: Pf growth 48h)
COc1cc(O)c(C(CCN2CCCC2)c2ccc3c(c2)OCO3)c(OC)c1 (stereo unspecified)	Pf growth 48h 2.94µM, Pf growth 96h 2.94µM
Cc1cccc(C(=O)NC(NCCc2ccccc2)C(Cl)(Cl)Cl)c1 (stereo unspecified)	Pf growth 48h inconclusive, Pf growth 96h 3.7µM
Cc1ccc(N2CC(NC(=O)c3cccc(Cl)c3)CC2=O)cc1C (stereo unspecified)	none (no result: Pf growth 48h, SARS PLpro yeast, Pf growth 96h)
Cc1cc(C(C)(C)C)nc2[nH]n(-c3ccccc3)c(=O)c12	Pf growth 96h inconclusive (no result: Pf growth 48h)
CCN1CCN(C(C(=O)NC2CCCC2)c2ccc(Cl)cc2)CC1 (stereo unspecified)	Pf growth 96h 11.7µM (no result: Pf growth 48h)
Cc1cccc(C(=O)NNC(=S)NC(=O)c2cccs2)c1	Pf growth 96h 12µM
O=C(O)C1CCCN1S(=O)(=O)c1ccc(Br)s1 (stereo not drawn) (tested in a mixture with another compound)	none
CC(=O)N1CCN(c2ccc(S(=O)(=O)N3CCCCC3)cc2[N+](=O)[O-])CC1	none (no result: Pf growth 48h, Pf growth 96h, Sm TGR inh)
COc1ccc(-n2c(C)cc(C(=O)COC(=O)Cc3n[nH]c(=O)c4ccccc34)c2C)cc1	Pf growth 48h 12µM, Pf growth 96h 2.1µM
Cc1ccc(F)c(CNC(=O)C2CCC(=O)N(Cc3ccccn3)C2)c1F (stereo unspecified)	SARS PLpro yeast inconclusive, Pf growth 96h inconclusive
